According to PubChem BioAssay (NCATS):
Inconclusive results are not listed. Active and inactive are the calls of the source. Calls follow the shape of the dose curve; as a rule, active = well fitted cell-killing curve with a large enough effect; inconclusive = small, poorly fitted or top-dose-only effect; inactive = flat fitted curve, though single readings scatter.

Experiments:
[1] = Cell Viability - LYMP2-017 (AID 972); also: nearly all actives have a fitted effect of over 55% in size
In short: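 Cytotoxicity is scored as a concentration-dependent drop in cellular ATP in a human lymphoblastoid line after 24 hr treatment at 37 C. Values are AC50s from Hill-equation modelling.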

[2] = Cell Viability - LYMP2-019 (AID 973); also: nearly all actives have a fitted effect of over 55% in size
In short: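 Cytotoxicity is scored as a concentration-dependent drop in cellular ATP after cells (2500/well) receive compound for 24 hr at 37 C. Tetraoctylammonium bromide serves as positive control.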

[3] = Cell Viability - LYMP2-021 (AID 974);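 also: compound exposure lasts 24 hours at 37 °C; nearly all actives have a fitted effect of over 55% in size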
In short: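 Loss of cellular ATP, measured with a luciferase-based CellTiter-Glo readout, serves as the toxicity signal in human lymphoblastoid cells treated for 24 hours at 37 C. Potency is reported as AC50 from a standard Hill model.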

[4] = Cell Viability - LYMP2-023 (AID 975); also: nearly all actives have a fitted effect of over 55% in size
In short: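 Steps: seed 2500 human lymphoblastoid cells per well, incubate 5 hr at 37 C, add compound for 24 hr at 37 C, add CellTiter-Glo, hold 30 min at room temperature, read luminescence. AC50 derived by Hill modelling.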

[5] = Cell Viability - LYMP2-025 (AID 976)
In short: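 Acute cytotoxicity is scored as a concentration-dependent fall in intracellular ATP, measured by luciferase luminescence, in human lymphoblastoid LYMP2-025 cells exposed to compound for 24 hours at 37 C. AC50 values come from standard Hill fits.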

[6] = Cell Viability - LYMP2-002 (AID 977);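 also: compound exposure lasted 24 h at 37 °C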
In short: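 Human lymphoblastoid cells, 2500/well, complete medium; 5 h 37 C settle; compound 24 h 37 C; CellTiter-Glo, 30 min RT; luminescence. Decrease in ATP = cytotoxicity; AC50 via Hill equation.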

[7] = Cell Viability - LYMP2-006 (AID 978); also: nearly all actives have a fitted effect of over 60% in size
In short: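 Cells are seeded at 2500 per well and rested 5 hr at 37 C. Compounds are added across a concentration series for 24 hr at 37 C, after which ATP is quantified by luciferase luminescence.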

[8] = Cell Viability - LYMP2-007 (AID 979);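 also: cells exposed to compound for 24 h before reading; nearly all actives have a fitted effect of over 60% in size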
In short: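 Cells are seeded at 2500 per well and rested 5 hr. Compounds are then added over a concentration series for 24 hr at 37 C. CellTiter-Glo is added for 30 min at room temperature before luminescence reading.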

[9] = Cell Viability - LYMP2-008 (AID 980); also: nearly all actives have a fitted effect of over 60% in size
In short: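 Cells seeded at 2500/well and rested 5 hr at 37 C; compounds added over a concentration range and incubated 24 hr at 37 C; CellTiter-Glo added, 30 min at room temperature; luminescence read and AC50 fitted with Hill model.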

[10] = Cell Viability - LYMP2-010 (AID 981); also: nearly all actives have a fitted effect of over 55% in size
In short: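 Steps: seed 2500 LYMP2-010 cells per well; incubate 5 hr at 37 C; add compound; incubate 24 hr at 37 C; add CellTiter-Glo, wait 30 min at room temperature; read luminescence. Concentration-response fitted to Hill equation for AC50.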

Measured: Potency
Potency is read from the fitted curve at half-maximal effect.

Nc1ccn([C@H]2CS[C@@H](CO)O2)c(=O)n1
inactive: [1] | [2] | [3] | [4] | [5] | [6] | [7] | [8] | [9] | [10]

CCOc1ccc2c(c1)C(C)=CC(C)(C)N2
inactive: [1] | [2] | [3] | [4] | [5] | [6] | [7] | [8] | [9]

CC1=C(/C=C/C(C)=C/C=C/C(C)=C/CO)C(C)(C)CCC1
active: [10] 50.1 µM
inactive: [5] | [6] | [7]

O=CCCCC=O
active: [1] 20 µM | [2] 25.1 µM | [3] 15.8 µM | [4] 25.1 µM | [5] 39.8 µM | [6] 31.6 µM | [7] 25.1 µM | [8] 20 µM | [9] 25.1 µM | [10] 20 µM

CC1=C2[C@@H]([C@H](C)CC[C@H]2/C=C(\C)C(=O)O)[C@H](O)C1
inactive: [1] | [2] | [3] | [4] | [5] | [6] | [7] | [8] | [9] | [10]

CCCCC/C=C\C/C=C\CCCCCCCC(=O)O
inactive: [1] | [2] | [3] | [4] | [5] | [6] | [7] | [8] | [9]

CC(O)CO (centres undefined)
inactive: [1] | [2] | [3] | [4] | [5] | [6] | [7] | [8] | [9] | [10]

Cc1ccccc1
inactive: [1] | [2] | [3] | [4] | [6] | [7] | [8] | [9] | [10]

O=S(=O)(O)O
inactive: [1] | [2] | [3] | [4] | [5] | [6] | [7] | [8] | [9] | [10]

CCCCCCCC/C=C\CCCCCCCC(=O)O
inactive: [1] | [2] | [3] | [4] | [5] | [6] | [7] | [8] | [9] | [10]

CC(C)(C)NC(=O)[C@@H]1C[C@@H]2CCCC[C@@H]2CN1C[C@@H](O)[C@H](Cc1ccccc1)NC(=O)[C@H](CC(N)=O)NC(=O)c1ccc2ccccc2n1
active: [9] 50.1 µM | [10] 50.1 µM
inactive: [5]

CC(C)=O
inactive: [1] | [2] | [3] | [4] | [5] | [6] | [7] | [8] | [9] | [10]

IC(I)I
inactive: [1] | [2] | [3] | [4] | [5] | [6] | [7] | [8] | [9] | [10]

O=C(O)CCC(=O)C(=O)O
inactive: [1] | [2] | [3] | [4] | [5] | [6] | [7] | [8] | [9] | [10]

CCOC(C)=O
inactive: [1] | [2] | [3] | [4] | [5] | [6] | [7] | [8] | [9] | [10]

CCCCCCCC(=O)O
inactive: [1] | [2] | [3] | [4] | [5] | [6] | [7] | [8] | [9] | [10]
